Screen size: about 1,200 compounds; fewer than 10 were called active.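 How the source made its calls: active means inhibition reaching a set limit at one or more tested concentrations; inactive means inhibition under that limit at every dose.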 Not all results are given here. Entries with a potency or affinity are not part of this list.
Test: yeast RAM network inhibitors, dose response, S. cerevisiae (AID 1307);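 further: 0% = DMSO vehicle wells and 100% = 10 µM 1-NA-PP1 control; higher inhibition means more yeast growth since RAM block rescues cells from 5-FOA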
Details: S. cerevisiae RAM network URA3 reporter, 5-FOA growth OD615, stronger effect = higher value, yeast express analog-sensitive mutant Cbk1 kinase; at 100 µM unless noted

Max inhibition, inactive:
COc1ccc(C(=O)COC(=O)C(CCSC)NS(=O)(=O)c2ccc(Cl)cc2)cc1 (stereo unspecified) 2.78% [at 25 µM]
COCCn1c(=NC(=O)c2sc3ccccc3c2Cl)sc2cc(S(N)(=O)=O)ccc21 4.98% [at 50 µM]
CCOc1ccc(/C=C2/SC(=S)N(C(C(=O)O)c3ccccc3)C2=O)cc1OCC (stereo unspecified) 3.65%
Cc1ccc(-n2c(SCC(=O)N3CCCc4ccccc43)nnc2-c2cccnc2)c(C)c1 3.12% [at 50 µM]
O=C(O)c1cc(Sc2ccc(Br)cc2)nc2ccccc12 4.44% [at 50 µM]
CCCCc1ccc(N=N/C(C(=O)Nc2ccccc2OC)=C(/C)O)cc1 4.87% [at 50 µM]
O=C(COC(=O)CCN1C(=O)/C(=C\C=C\c2ccccc2)SC1=S)Nc1ccc(Br)cc1 9.41%
O=C(Nc1ccn(Cc2cccc3ccccc23)n1)c1cccnc1 3.63%
CCN(CC)S(=O)(=O)c1cccc(-c2nnc(SCCCC(=O)c3ccccc3)o2)c1 3.65%
O/N=C/c1cc(Br)ccc1OCc1cccc(F)c1 1.58% [at 0.196 µM]
COC(=O)c1scc(C)c1N/N=C(\C)c1ccc(F)cc1F 8.43%
CCCc1nn(C)c(C(=O)Nc2ccc(C(C)(C)C)cc2)c1Cl 3.4%
CCCCOn1c(C)c(C(=O)OCC)c2c3no[n+]([O-])c3ccc21 2.31%
O=C(NCc1ccc2c(c1)OCO2)c1cc(-c2ccccn2)nc2ccccc12 4.19% [at 3.125 µM]
CC(C)(CNC(=S)NCCc1ccccc1)CNC(=S)NCCc1ccccc1 4.96%
CCOC(=O)C(C)Sc1cc(CS(=O)(=O)c2ccccc2)nc(-c2ccccc2)n1 (stereo unspecified) 5.53%
CCN(CC)S(=O)(=O)c1cc(NS(=O)(=O)c2c(Cl)cccc2Cl)ccc1C 3.03% [at 50 µM]
Cc1ccccc1-c1nnn(CC(=O)Nc2ccc3c(c2)OCCO3)n1 4.6%
O=C(O)CCN1C(=O)/C(=C/c2cn(-c3ccccc3)nc2-c2cccs2)SC1=S 5.53%
COc1ccc(C(=O)/C=C/c2ccc(OC)c(COc3ccc(F)cc3)c2)cc1 5.41%
CC(CCc1ccccc1)NC(=O)CNC(=S)N(Cc1cccs1)C1CCCC1 (stereo unspecified) 3.28%
COc1ccc(-c2ccc(-c3noc(-c4cccc(OC)c4)n3)c(OC)n2)cc1 4.12%
CC1(C)CC(C(CCN(Cc2ccccc2)C(=O)c2ccco2)c2ccc(F)cc2)CCO1 (stereo unspecified) 4.56% [at 50 µM]
C=C(C)COc1ccc(-c2[nH]ncc2Oc2ccccc2OCC)c(O)c1 3.4%
CCOC(=O)c1sc(-c2ccccc2)cc1NC(=O)c1ccc(S(=O)(=O)N(CCOC)CCOC)cc1 1.69% [at 12.5 µM]
O=C1Nc2ccccc2/C1=N\N=C\C1=C(N2CCOCC2)C(=C\c2ccccc2)/CC1 19.6%
O=S(=O)(Nc1nc2ccccc2nc1Nc1ccc2c(c1)OCCO2)c1cccs1 5.19%
Cc1cc(C)c(C)c(S(=O)(=O)N2CCC(C(=O)OCC(=O)N3c4ccccc4NC(=O)C3(C)C)CC2)c1C 4.49%
CCOC(=O)c1ccc(NC(=O)Nc2ccc3c4c(cccc24)C(=O)N3CC)cc1 3.19%
CC(C)c1ccc(CNc2cc(N3CCCC3)ccc2[N+](=O)[O-])cc1 5.27%
CCCCc1ccc(-c2csc(/C(C#N)=C\c3ccc(C)o3)n2)cc1 5.43%
O=C(CN(Cc1cccs1)C(=O)CSc1nnc(COc2ccccc2)o1)NC1CCCC1 3.76%
COc1ccc(/C=C2\SC(=O)N(CCC(=O)Nc3ccccc3)C2=O)cc1OC 3.41%
Cc1cc2c(C)ccc(C)c2nc1SCC(=O)c1cccs1 5.59% [at 25 µM]
COc1ccc(O[C@H]2C=C[C@@H](c3ccccc3)O[C@@H]2CO/N=C(\C)CCC(=O)OC[C@H]2O[C@H](c3ccccc3)C=C[C@@H]2Oc2ccc(OC)cc2)cc1 6.56%
Cc1ccc(S(=O)(=O)N2CCC(=O)N(C(COCc3cccc(C(F)(F)F)c3)C(C)C)CC2)cc1 (stereo unspecified) 2.65% [at 0.782 µM]
CCOC(=O)c1c(NC(=O)CSc2nnc(-c3ccco3)o2)sc(C)c1C 4.63% [at 0.391 µM]
CCOC(=O)c1cc(C(C)C)sc1NC(=O)COC(=O)CCS(=O)(=O)c1ccccc1 3.24% [at 50 µM]
Cc1c(N=Nc2ccc(N(C)C)cc2)c(=O)n(-c2ccccc2)n1C 20.4%
COc1ccc(N(CC(=O)NCCSCc2ccco2)S(=O)(=O)c2ccc(C)cc2)cc1 4.74% [at 50 µM]
Cc1ccc(N=C(NOCc2ccc(Cl)cc2Cl)c2nonc2N)c(C)c1 5.27%
CCOC(=O)c1sc(NC(=O)CSc2nnc(-c3ccc(OC)cc3)n2CCOC)nc1C 1.33% [at 0.782 µM]
CCC(=O)NC(=S)Nc1ccc(NC(=S)NC(=O)c2ccccc2)cc1 5.34% [at 50 µM]
O=C(CSc1nnc(-c2ccccc2Br)o1)N1CCc2ccccc2C1 2.54%
N#Cc1ccsc1NC(=O)COC(=O)CCCSc1nc2ccccc2s1 2.77% [at 50 µM]
O=C(/C=C/c1cccc([N+](=O)[O-])c1)NCCSCc1ccccc1Cl 1.79% [at 6.25 µM]
Clc1ccc(CSc2nnc(/C=C/c3ccccc3)o2)cc1 2.78% [at 25 µM]
CCSc1ccc(-c2nn(-c3ccccc3)cc2/C=C(/C#N)C(=O)NCCCOC)cc1 13%
CCOC(=O)c1c(-c2cccs2)csc1NC(=O)COC(=O)c1c(C)noc1C 4.68%
Cc1ccc(NC2=Nc3ccccc3N3C2=Nc2c(c(C)nn2-c2ccccc2)C3c2ccc(O)c(O)c2)cc1 (stereo unspecified) 6.97%
COc1ccc(C(=O)CSc2nc(C(C)(C)C)nc3ccccc23)cc1 2.25% [at 1.563 µM]
Cc1[nH]c2ccccc2c1/C=C/c1nc2ccccc2c(=O)n1-c1ccc([N+](=O)[O-])cc1 6.44%
N#Cc1nc(COc2ccccc2)oc1N1CCN(c2cccc(Cl)c2)CC1 3.36% [at 50 µM]
O=C(COC(=O)c1ccc(-c2ccccc2)cc1)Nc1ccccc1-c1ccccc1 4.8% [at 50 µM]
CC(C)(C)OC(=O)NCCCCCNC(=O)c1[nH]cnc1C(=O)N[C@@H](Cc1ccccc1)C(=O)OCc1ccccc1 6.61%
CCOc1ccc(NS(=O)(=O)c2ccc(NC(=S)NC(=O)CC(C)C)cc2)cc1 3.65% [at 0.196 µM]
COc1cc(CC(NC(C)=O)C(=O)NC2CCN(c3c(Cc4ccccc4)c(C)nc4ncnn34)CC2)cc(OC)c1 (stereo unspecified) 3.02% [at 25 µM]
O=C(/C=C/c1ccccc1)N1CCN(c2cccc(Cl)n2)CC1 6.02%
CCOC(=O)c1c(C)[nH]c(C(=O)C(C)Sc2ccc(Cl)cc2)c1C (stereo unspecified) 2.41% [at 12.5 µM]
O=C(CSCc1ccc(Cl)cc1)Nc1cccc(C(=O)Nc2ccccc2C(=O)O)c1 1.32% [at 0.196 µM]
CCOc1ccc(NC(=O)CSc2nnc(-c3ccccc3Cl)n2Cc2ccco2)cc1 1.32% [at 0.782 µM]
C=CCN1C(=O)C(Cc2ccc(C)cc2)S/C1=N/N=C/c1ccco1 (stereo unspecified) 6.91%
CC(=O)c1cc(C(=O)c2ccccc2)sc1Nc1ccccc1 6.93%
CCOC(=O)c1c(-c2cccc([N+](=O)[O-])c2)csc1NC(=O)CCCOc1ccccc1OC 2.67% [at 50 µM]
COc1ccc(CN(CCC(c2ccccc2)c2ccco2)C(=O)c2ccco2)cc1 (stereo unspecified) 4.81% [at 6.25 µM]
COc1ccccc1NC(=O)C(Sc1ccccc1)c1ccccc1 (stereo unspecified) 2.18% [at 50 µM]
CCOC(=O)/C(=C/c1ccc(N2CCC(c3ccccc3)=N2)cc1)C(C)=O 3.75%
O=C(COC(=O)C1(c2ccccc2F)CCCC1)Nc1ncc(C(F)(F)F)cc1Cl 2.79% [at 0.196 µM]
CCOC(=O)c1cnc(SC)nc1Oc1cccc(NC(=O)c2ccc(C)cc2)c1 5.83% [at 50 µM]
CCCC(CCC)=NNc1ccc(S(=O)(=O)Nc2ccccc2OC)cc1[N+](=O)[O-] 3.78% [at 0.391 µM]
Cc1cccc(COCC(Cc2ccccc2)N2CCN(C(=O)c3ccc(C(F)(F)F)cc3)CCC2=O)c1 (stereo unspecified) 3.28% [at 0.782 µM]
Cc1ccc(NC(=O)COC(=O)CCC(=O)c2ccc(C(C)(C)C)cc2)c([N+](=O)[O-])c1 2.67% [at 0.196 µM]
CCOC(=O)c1sc(NC(=O)CCCn2nc([N+](=O)[O-])cc2C)c(C(=O)OCC)c1C 4.45% [at 0.782 µM]
CCCCCCCCNC(=O)/C(C#N)=C/c1ccc(SC)cc1 5.43%
CCOC(=O)C(C)(C)N(Cc1cccc(C)c1)S(=O)(=O)c1cccc([N+](=O)[O-])c1 2.41% [at 50 µM]
O=C(Nc1ccccc1-c1nnc(SCc2ccccc2)o1)c1ccccc1 4.39% [at 3.125 µM]

From PubChem BioAssay AID1307 (SRMLSC, 2008)
